Measured values published in PubChem BioAssay (NCI).
The panel holds about 83,000 compounds, 20% with a hit somewhere; the sample as a whole holds those more often.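 Note: values are percent growth. 100 is the growth of untreated cells, values between 100 and 0 indicate rising inhibition; between -100 and 0 indicates cell death.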 Activity calls are given as the source filed them. The calls were made as follows: active = growth percent below 10; inactive = the rest.

Columns and labels:
Experiment in all cases: NCI-60 one-dose screen, 48 h (100 = growth as untreated, 0 = no growth, -100 = all killed)
Details in all cases: 10 µM unless noted
NCI-H23 lung = test system: NCI-H23 lung
NCI-H226 lung = test system: NCI-H226 lung
NCI-H322M lung = test system: NCI-H322M lung
HOP-62 NSCLC = test system: HOP-62 NSCLC
NCI-H460 lung = test system: NCI-H460 lung
HOP-92 NSCLC = test system: HOP-92 NSCLC
NCI-H522 lung = test system: NCI-H522 lung
A549/ATCC NSCLC = test system: A549/ATCC NSCLC
786-0 renal = test system: 786-0 renal
COLO 205 colon = test system: COLO 205 colon
DU-145 prostate = test system: DU-145 prostate
K-562 leukemia = test system: K-562 leukemia
MALME-3M melanoma = test system: MALME-3M melanoma
MDA-MB-231 breast = test system: MDA-MB-231 breast
RXF 393 renal = test system: RXF 393 renal
SF-268 CNS = test system: SF-268 CNS
SF-295 CNS = test system: SF-295 CNS
SF-539 CNS = test system: SF-539 CNS
UACC-257 melanoma = test system: UACC-257 melanoma
M14 melanoma = test system: M14 melanoma

Measured: growth

COc1cc(C=Nc2oc(-c3ccccc3)c(-c3ccccc3)c2C#N)cc(CN2CCCCC2)c1O
inactive: NCI-H23 lung 88.6% | NCI-H226 lung 90.5% | NCI-H322M lung 99.6% | HOP-62 NSCLC 97.8% | NCI-H460 lung 101% | HOP-92 NSCLC 103% | NCI-H522 lung 88% | A549/ATCC NSCLC 105% | 786-0 renal 102% | COLO 205 colon 122% | DU-145 prostate 107% | K-562 leukemia 102% | MALME-3M melanoma 110% | MDA-MB-231 breast 106% | RXF 393 renal 104% | SF-268 CNS 94.9% | SF-295 CNS 102% | SF-539 CNS 101% | UACC-257 melanoma 116% | M14 melanoma 109%

Cc1[nH]c(-c2ccc3cc[nH]c3c2)c2c1C(=O)CCCC2
inactive: NCI-H23 lung 49.3% | NCI-H226 lung 52.4% | NCI-H322M lung 50.4% | HOP-62 NSCLC 32.3% | NCI-H460 lung 66.8% | HOP-92 NSCLC 37.1% | NCI-H522 lung 37% | A549/ATCC NSCLC 51.9% | 786-0 renal 50.5% | COLO 205 colon 40.6% | DU-145 prostate 79.1% | K-562 leukemia 26.2% | MALME-3M melanoma 56.2% | MDA-MB-231 breast 43.2% | RXF 393 renal 68.1% | SF-268 CNS 64.8% | SF-295 CNS 38.8% | SF-539 CNS 48.6% | UACC-257 melanoma 47.7% | M14 melanoma 51.6%

CC1=C[C@H]2c3c(c(O)c(O)c4oc5cc(O)ccc5c(=O)c34)[C@H](c3cc(O)c(O)c4oc5cc(O)ccc5c(=O)c34)[C@H]2C(C)(C)C1
inactive: NCI-H23 lung 15.8% | NCI-H226 lung 26.3% | NCI-H322M lung 63.6% | HOP-62 NSCLC 39.8% | NCI-H522 lung 13.7% | A549/ATCC NSCLC 13.1% | 786-0 renal 47.9% | COLO 205 colon 46.6% | DU-145 prostate 34.4% | MALME-3M melanoma 60.8% | MDA-MB-231 breast 50.9% | RXF 393 renal 54.5% | SF-268 CNS 36% | SF-295 CNS 21.5% | SF-539 CNS 20.4% | UACC-257 melanoma 62.7% | M14 melanoma 38.3%
active: NCI-H460 lung 0.208% | HOP-92 NSCLC -9.21% | K-562 leukemia 6.38%

Cn1c(=O)[nH]c(=O)c2nc(CCC(=O)NCCC(=O)O)c(=O)[nH]c21
inactive: NCI-H23 lung 97.5% | NCI-H226 lung 88.3% | NCI-H322M lung 100% | HOP-62 NSCLC 105% | NCI-H460 lung 103% | HOP-92 NSCLC 98.2% | NCI-H522 lung 96.5% | A549/ATCC NSCLC 103% | 786-0 renal 109% | COLO 205 colon 109% | DU-145 prostate 113% | K-562 leukemia 104% | MALME-3M melanoma 98.9% | MDA-MB-231 breast 110% | RXF 393 renal 112% | SF-268 CNS 98.2% | SF-295 CNS 102% | SF-539 CNS 95.7% | UACC-257 melanoma 101% | M14 melanoma 111%

Nc1n[nH]c2ccc([C@@H]3Nc4ccc5[nH]ncc5c4[C@H]4C5C=CC(C5)[C@@H]34)cc12 (stereo not given in full)
active: NCI-H226 lung -6.81% | NCI-H460 lung -10.8% | COLO 205 colon 2.87% | DU-145 prostate 8.03% | K-562 leukemia 8.61% | SF-295 CNS 1.53% | SF-539 CNS -31.4% | M14 melanoma 4.56%
inactive: NCI-H23 lung 14.1% | NCI-H322M lung 43.8% | HOP-62 NSCLC 41.8% | HOP-92 NSCLC 61.2% | NCI-H522 lung 14.3% | A549/ATCC NSCLC 20.1% | 786-0 renal 30.3% | MALME-3M melanoma 43.1% | MDA-MB-231 breast 25.5% | RXF 393 renal 17.8% | SF-268 CNS 20.3% | UACC-257 melanoma 68.6%

C=CC(=O)Nc1cccc(-c2nc(SC)nc(NCCN3CCOCC3)c2C#N)c1
inactive: NCI-H23 lung 92.5% | NCI-H226 lung 97.1% | NCI-H322M lung 94.2% | HOP-62 NSCLC 99.9% | NCI-H460 lung 101% | HOP-92 NSCLC 76.1% | NCI-H522 lung 76% | A549/ATCC NSCLC 101% | 786-0 renal 87.5% | COLO 205 colon 114% | DU-145 prostate 94.7% | K-562 leukemia 87.7% | MALME-3M melanoma 89.6% | MDA-MB-231 breast 87.9% | RXF 393 renal 89.7% | SF-268 CNS 83.8% | SF-295 CNS 106% | SF-539 CNS 93.3% | UACC-257 melanoma 94.1% | M14 melanoma 89.9%

c1ccc(-c2c(-c3ccccc3)[n+](Cc3ccc4ccccc4c3)c(-c3ccc(-c4nc5ccccc5s4)cc3)n2Cc2ccc3ccccc3c2)cc1
active: NCI-H23 lung -82.1% | NCI-H226 lung -79.2% | NCI-H322M lung -92.1% | HOP-62 NSCLC -90% | NCI-H460 lung -67.3% | HOP-92 NSCLC -85.4% | NCI-H522 lung -81.3% | A549/ATCC NSCLC -77.1% | 786-0 renal -75.4% | COLO 205 colon -86.1% | DU-145 prostate -95.4% | K-562 leukemia -25.2% | MALME-3M melanoma -78% | MDA-MB-231 breast -84.3% | RXF 393 renal -95.6% | SF-268 CNS -76.9% | SF-295 CNS -99.6% | SF-539 CNS -88.9% | UACC-257 melanoma -87.5% | M14 melanoma -80.4%
